NF-kB expr up: compounds increasing NF-kB expression in human neuronal cells | 190,000 tested, 1.6% active | fold change at 12.5 µM | NF-kB reporter expression; stronger effect = higher value; in the data active = fold change above about 3.3
ssDAF-12 act: activators of S. stercoralis DAF-12 nuclear receptor; activation, % at 6.8 µM; HEK293 ssDAF-12/GRIP1 lit1-tk-luc reporter, luminescence; % of 3 µM dafachronic acid response; 370,000 tested, 1% active;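 active = activation above the mean over all tested compounds plus 3 SD, cut at about 0.9% in these data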;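 also: 0% = DMSO-only wells and 100% = 3 µM delta7-dafachronic acid wells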
hcDAF-12 act: activators of H. contortus DAF-12 nuclear receptor | HEK293 hcDAF-12 lit1-tk-luc reporter, luminescence; 0% DMSO, 100% Δ7-dafachronic acid | activation, % at 6.8 µM | 370,000 tested, 1.4% active;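 active = activation above the mean of all tested compounds plus 3 SD, cut at about 5.5% in these data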;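 also: 100% = response to 3 µM Δ7-dafachronic acid high control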
APP 5'UTR act: APP 5'UTR luciferase reporter activation | SH-SY5Y APP 5'UTR luciferase reporter, luminescence; zero percent = DMSO vehicle wells | activation, % at 2 µM | 190,000 tested, 1% active | AID 1276;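 active = activation above a set limit, based on mean plus 3 SD of controls, cut at about 140% in these data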
hgDAF12 agonist: agonists of H. glycines DAF-12 nuclear receptor. HEK293 GAL4-hgDAF12 UAS-luciferase reporter, agonist luminescence; normalized to butyrate control. activation, % at 6.8 µM. 370,000 tested, 1.8% active. AID 687014;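 active = activation above a cutoff set at the mean of all screened compounds plus 3 SD, cut at about 10% in these data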;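 also: 0% = DMSO wells and 100% = sodium butyrate wells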
LXRb hcDAF ctr: LXR-beta agonism as hcDAF-12 counter-screen; shares compounds with hcDAF-12 act; HEK293 Gal4-LXR tk-luc reporter, luminescence, 24 h; normalized: DMSO 0%, positive control 100%; activation, % at 6.8 µM; 3,400 tested, under 10 active; AID 743027;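 active = mean percent activation of the reporter above a cutoff set as the average over tested compounds plus their standard deviation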
Target sequence (P55055 whole entry, looked up, the tested form may be a part): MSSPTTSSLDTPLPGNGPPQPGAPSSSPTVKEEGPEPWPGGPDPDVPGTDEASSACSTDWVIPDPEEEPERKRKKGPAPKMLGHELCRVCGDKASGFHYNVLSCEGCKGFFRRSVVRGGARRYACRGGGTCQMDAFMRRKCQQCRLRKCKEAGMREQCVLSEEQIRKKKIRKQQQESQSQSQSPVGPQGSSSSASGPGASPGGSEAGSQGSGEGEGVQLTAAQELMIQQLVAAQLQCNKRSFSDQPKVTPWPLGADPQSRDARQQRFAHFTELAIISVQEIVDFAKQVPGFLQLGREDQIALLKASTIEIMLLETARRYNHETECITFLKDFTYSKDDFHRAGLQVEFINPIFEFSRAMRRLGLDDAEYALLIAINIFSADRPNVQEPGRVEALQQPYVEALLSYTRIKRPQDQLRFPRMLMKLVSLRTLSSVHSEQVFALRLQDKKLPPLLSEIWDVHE
hcDAF12 conf: hcDAF-12 agonism, confirmation assay. 3,400 tested, 61% active. shares compounds with hcDAF-12 act. HEK293 hcDAF-12 lit1-tk-luc reporter, luminescence; % of Δ7-dafachronic acid response. activation, % at 6.8 µM;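 active = mean activation across triplicate tests above the threshold derived from the earlier primary screen, cut at about 5.5% in these data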;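 also: 0% = DMSO only wells and 100% = 3 µM Δ7-dafachronic acid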
* marks the source's active call; other numbers are inactive results; · = no result shown. Most compounds without a hit are left out; they make up all but 3.4% or so of the library.

SMILES | NF-kB expr up | ssDAF-12 act | hcDAF-12 act | APP 5'UTR act | hgDAF12 agonist | LXRb hcDAF ctr | hcDAF12 conf
CC(=O)Oc1ccc(Cl)cc1/C=C/c1ccc2ccccc2n1 | 7.26* | 0.7 | 8.4* | 88.5 | 10.5* | 0.8 | 6.2*
N#CC1(c2ccc(NC(=O)c3ccccc3F)cc2)CCCC1 | 10.7* | 0.4 | 6.9* | 144.6* | 23.2* | 2.1 | 6.6*
CC1CC1C(=O)Nc1nc2ccc(Cl)cc2s1 (configuration not stated) | · | 0.0 | 7.0* | · | 9.2 | 1.1 | 6.2*
O=C(Nc1ccc2cccnc2c1)c1ccc(Br)cc1 | · | 0.1 | 8.6* | · | 7.3 | 0.3 | 7.0*
COc1c(Cl)cccc1-c1cn2ccccc2n1 | · | 0.0 | 7.3* | · | 12.9* | 1.2 | 7.7*
CCc1ccc(OCc2nc(-c3ccccn3)no2)c(Br)c1 | 3.16 | 1.0* | 7.7* | 181.0* | 8.4 | 1.5 | 6.4*
Cc1ccc(/C=C/c2nc3ccccc3s2)s1 | 2.45 | -0.1 | 9.4* | 98.5 | 1.9 | 1.1 | 18.5*
CCOc1ccc(C=Nc2cccc3ncccc23)cc1 | 1.37 | 0.2 | 9.2* | -33.4 | -0.4 | -0.1 | 3.8
c1ccc(-c2c[nH]c3ccc(OCc4ccc5ccccc5n4)c(-c4ccccc4)c23)cc1 | · | -0.2 | 7.4* | · | 5.7 | -0.2 | 3.0
COc1cc(-c2cnc3c(NC(C)=O)cc(-c4ccc(N5CCN(C)CC5)cc4)cn23)cc(OC)c1OC | · | -2.5 | -4.8 | · | -9.7 | · | ·
Cc1ccc(S(=O)(=O)NCCCc2ccc3c(c2)[C@]2(CCC[C@@H](OCc4ccccc4)[C@@H]2NC(=O)CCc2ccccc2)C(=O)N3Cc2ccccc2)cc1 | · | -1.4 | 0.3 | · | 1.6 | · | ·
O=C(Nc1ccc(Cl)cc1)[C@@H]1[C@@H]2C(=O)N(c3cccc(F)c3)C(=O)[C@@H]2[C@H]2C=CC=NN21 | · | -0.8 | 1.1 | · | 2.0 | · | ·
Cc1cc(NC(=O)c2sc3ccccc3c2O)no1 | · | 0.7 | 11.6* | · | 7.6 | 1.4 | 7.2*
N=c1n(CCN2CCCCC2)c2ccccc2n1CC(=O)c1ccc(Cl)c(Cl)c1 | · | -0.6 | 3.8 | · | 0.4 | · | ·
CC(C)c1cc(N2CCOCC2)n2ncc(-c3ccccc3)c2n1 | · | -1.2 | 2.9 | · | -1.2 | · | ·
N#C/C(=C/c1ccc(N2CCOCC2)o1)c1nc2ccccc2[nH]1 | 2.78 | 0.6 | 6.8* | 157.9* | 1.9 | 2.0 | 8.1*
CC(=O)N[C@@H]1C[C@@H]2O[C@@H](CO)CC[C@@H]2O[C@@H]1CCc1ccc(C#CC2(O)CCCC2)cc1 | · | -1.8 | -2.4 | · | -0.5 | · | ·
COC(=O)[C@]12C[C@H](CC(=O)N3CCN(C(=O)c4ccco4)CC3)C(=O)N(Cc3cccc4ccccc34)C1=C[C@H](C(C)(C)C)O[C@@H]2C | · | -1.7 | -1.6 | · | -1.3 | · | ·
Cc1noc(C)c1C(=O)Nc1ccc2ccccc2c1 | · | -1.3 | -1.9 | · | -1.6 | · | ·
CCN(CC)S(=O)(=O)c1ccc(-c2nnc3sc4cccc(C)c4n23)cc1 | 0.7 | 0.6 | 7.1* | -0.4 | 5.5 | -0.4 | 4.0
Clc1ncccc1-c1nnn(-c2ccccc2)n1 | 6.53* | 0.3 | 6.8* | 131.9 | 13.1* | 1.5 | 7.0*
CCOC(=O)[C@]12CCCC3=C1N(CCC3)C(=O)[C@@H](CC(=O)NCCc1ccccc1OC)C2 | · | -1.8 | -2.9 | · | -0.6 | · | ·
CC(=O)c1sc(NC(=O)c2cnc(Cl)c(Cl)c2)nc1C | · | -0.2 | 4.2 | · | 6.1 | · | ·
Nc1c(-c2ccccc2)n[nH]c1-c1ccccc1 | 1.73 | -0.7 | 7.0* | 51.4 | 8.1 | 0.7 | 7.7*
Cn1c(CNc2ccc(Cl)cc2)nc2ccccc21 | 3.9* | 2.9* | 16.2* | 175.0* | 12.7* | 1.0 | 11.1*
CCCCC(=O)/C=C/n1c(=S)oc2ccccc21 | 0.93 | 0.5 | 6.6* | -2.4 | 7.7 | 0.1 | 3.9
Cc1ccc(NCc2nc3ccccc3n2C)c(C)c1 | · | 0.8 | 11.6* | · | 11.6* | 1.3 | 10.9*
O=C(CSc1nc2ccccc2[nH]1)N=Nc1c(O)[nH]c2ccccc12 | 0.91 | 0.5 | 9.1* | 12.0 | 3.4 | -0.1 | 2.5
CCOC(=O)[C@]12CCCC=C1N(CCCOC)C(=O)[C@@H]2CC(=O)NCc1ccc(C)o1 | · | -0.9 | -2.4 | · | 3.0 | · | ·

High-throughput results from PubChem.
